Assay outcomes (PubChem)
RORg inh: blocks mouse ROR gamma transcriptional activity | Drosophila S2 Gal4-RORgamma UAS-luciferase reporter, 20 h | AID 2551 | Potency, µM (top dose mostly 53.6 µM), without a hit: at the highest dose activity change, negative = inhibition, most hits filed as inhibitors | P51450 | 310,000 tested, 5.4% active; also: nearly all actives have a fitted effect of over 60% in size
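In this cell-based reporter format, copper sulfate (700 uM final) drives Gal4–ROR gamma fusion expression from a metallothionein promoter in Drosophila Schneider cells; compounds preincubated 1 hr, reporter read after 20 hr at ambient temperature.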
12-LOX inh: blocks human arachidonate 12S-lipoxygenase. Potency, µM (highest dose often 108 µM), for the others: at the top dose activity change, negative = inhibition, actives largely listed as inhibitors. 580,000 tested, 1.1% active. purified 12hLO, xylenol orange hydroperoxide absorbance. P18054
Target sequence (P18054 whole entry, looked up): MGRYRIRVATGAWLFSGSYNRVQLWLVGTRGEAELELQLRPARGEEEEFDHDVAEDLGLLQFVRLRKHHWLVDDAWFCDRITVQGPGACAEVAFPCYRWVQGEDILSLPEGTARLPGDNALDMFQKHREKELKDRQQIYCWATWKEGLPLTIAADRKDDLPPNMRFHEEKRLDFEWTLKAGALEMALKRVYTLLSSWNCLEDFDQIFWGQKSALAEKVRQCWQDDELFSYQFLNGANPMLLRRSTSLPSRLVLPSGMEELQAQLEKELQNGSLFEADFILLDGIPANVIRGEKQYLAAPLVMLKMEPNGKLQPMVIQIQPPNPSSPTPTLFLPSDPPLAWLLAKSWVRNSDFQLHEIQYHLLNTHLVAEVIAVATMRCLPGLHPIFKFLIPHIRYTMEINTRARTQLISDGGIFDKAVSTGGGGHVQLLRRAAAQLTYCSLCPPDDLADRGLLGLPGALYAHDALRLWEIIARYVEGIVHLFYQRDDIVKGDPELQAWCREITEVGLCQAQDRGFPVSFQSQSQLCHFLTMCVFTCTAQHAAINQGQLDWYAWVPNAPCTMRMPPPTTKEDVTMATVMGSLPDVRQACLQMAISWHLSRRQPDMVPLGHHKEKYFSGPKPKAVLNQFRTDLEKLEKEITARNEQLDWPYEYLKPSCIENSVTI
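Hydroperoxide product was detected by ferrous iron/xylenol orange as the 573 to 405 nm absorbance ratio. Arachidonic acid at 40 uM (final) was turned over for 30 min at room temperature by 150 nM human 12hLO, pH 7.0 Hepes buffer, after 15 min compound preincubation.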
TDP1 cell CPT: growth inhibition of DT40 Tdp1-/-;hTDP1 cells with camptothecin (screen for TDP1 inhibitors). chicken DT40 Tdp1-/-;hTDP1 cells + 20 nM CPT, ATP luminescence, 48 h. Potency, µM (series often up to 46.2 µM), without a hit: at the highest dose activity change, negative = growth inhibition, hits mostly inhibitors. 420,000 tested, 12% active; also: nearly all actives have a fitted effect of over 55% in size
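Chicken DT40 Tdp1-/- cells stably complemented with human TDP1 were seeded at 400 cells/well in medium containing 20 nM camptothecin, exposed to pin-transferred compounds, and grown at 37 °C for at least 48 hr. Viability was read as ATP luminescence.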
TDP1 cell noCPT: qHTS for Inhibitors of human tyrosyl-DNA phosphodiesterase 1 (TDP1): qHTS in cells in absence of CPT; 420,000 tested, 15% active; AID 686978, 2013; Potency, µM (doses to about 46.2 µM), for the others: at the top dose activity change, negative = growth inhibition, usual class: inhibitors; DT40 Tdp1-/- hTDP1 cells, no CPT, ATP luminescence, 48 h; also: nearly all actives have a fitted effect of over 55% in size
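Compound effects on proliferation are scored in DT40 Tdp1-/-;hTDP1 cells in the absence of CPT. ATP levels (CellTiter-Glo luminescence) are recorded after a ≥48 hr, 37 °C incubation.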
ELG1 DNA repair: blocks ELG1-dependent DNA repair in HEK293T cells; HEK293T ELG1-luciferase reporter, luminescence, 16 h; DNA damage induced by 5-fluorouridine; Potency, µM (titrated, usually from 46.1 µM), for the others: at the top dose activity change, negative = inhibition, usual class: inhibitors; 330,000 tested, 2.3% active; AID 504467; also: nearly all actives have a fitted effect of over 55% in size
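Reporter activity after DNA damage by 5-fluorouridine is monitored. Compound-treated cells incubate 16 hr at 37 °C, then ONE-Glo is added for 30 min before luminescence reading.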
VP16 counter: Gal4-VP16 reporter inhibition counter-screen | Drosophila S2 Gal4-VP16 UAS-luciferase, luminescence, 20 h | Potency, µM (titrated, usually from 53.6 µM), for inactives: at the highest dose activity, negative = inhibition, usual class: inhibitors | 310,000 tested, 3.5% active | AID 2546;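 also: Gal4-VP16 expression switched on by copper sulfate through the metallothionein promoter; nearly all actives have a fitted effect of over 50% in size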
The depositor's hits bear a star; ? = inconclusive; nt = no result given; [ ] = dose if it differs, or a comment. Only some compounds are listed: those with a hit (about 15% of all), similar ones and a draw of the others. Calls follow the shape of the dose curve; as a rule, active = well fitted curve in the direction sought with a large enough effect; inconclusive = small, poorly fitted or top-dose-only effect, or another doubt; inactive = no such curve, though single readings can be large; an effect the other way counts as inactive or inconclusive. % is scaled to controls: 0 for no effect and ±100 for the full control effect; potency is read from the fitted curve at half-maximal effect.

SMILES	RORg inh	12-LOX inh	TDP1 cell CPT	TDP1 cell noCPT	ELG1 DNA repair	VP16 counter
COc1ccc(Cl)cc1NC(=S)N(CCCN1CCOCC1)Cc1cn(C)c2ccccc12	13µM*	-3%	13µM*	?	-26%	?
Cc1ccc2nc(-c3ccc(C)o3)c(Nc3ccccc3)n2c1	nt	nt	3.5µM*	4.5µM*	nt	nt
CC(=O)N1c2c(cc(Br)cc2S(=O)(=O)NCc2ccccc2Cl)CC1C (centres undefined)	nt	-23%	?	?	nt	nt
COc1ccc(F)cc1C(=O)C1CCCN(Cc2cccn2-c2ccccn2)C1 (centres undefined)	0%	-11%	?	16µM*	-22%	2%
CCc1noc(-c2cn(C3CCN(C(=O)c4cc(Cl)ccc4OC)CC3)nn2)n1	nt	30%	nt	nt	nt	nt
CC(C)c1c(C(=O)N/N=C/c2ccc3c(c2)OCO3)nnn1-c1nonc1N	24%	-1%	-1%	15%	-13%	0%
CC1(C)OC2=C(C(=O)c3ccccc3C2=O)[C@H](NCc2ccccc2)[C@H]1O	nt	-31%[57.4 µM]	nt	nt	nt	nt
CC(=O)C(Sc1ccc2nnc(-c3ccc(C)cc3)n2n1)C(C)=O	?	?	12µM*	21µM*	-27%	?
COc1ccc(C)cc1C(C)NC(=O)c1ccc2c(c1)OCO2 (centres undefined)	nt	12%	nt	nt	nt	nt
CCOc1ccc2nc(N3C(=O)/C(=C/c4ccccc4)NC3=S)sc2c1	1.3µM*	-15%	23µM*	?	?	1.1µM*
Cc1cc(NC(=O)Cc2c(F)cccc2Cl)no1	?	2%	15µM*	?	4%	-3%
Cn1c(NCc2cccc(Cl)c2)nc2ccccc21	nt	3%	?	?	nt	nt
O=C1C(NS(=O)(=O)c2cccs2)=C(N2CCOCC2)C(=O)c2ccccc21	-23%	?	?	?	-5%	-13%
CC(O)CNc1nc(-c2ccsc2)nc2ccccc12 (centres undefined)	nt	-5%	nt	nt	nt	nt
O=C(CC1C[C@H](C(=O)N2CCCCC2)[C@@]2(CCc3ccccc3)c3[nH]c4ccccc4c3CCN2C1=O)NCc1cccc(C(F)(F)F)c1 (some centres undefined)	nt	-8%	?	16µM*	-20%	nt
CCN(c1ccccc1)S(=O)(=O)c1ccc2c(c1)OCCO2	nt	68%	16µM*	?	-1%	nt
O=C1c2cccnc2C(=O)N1Cc1ccc(Cl)cc1	2%	0%	-15%	-11%	1%	6%
CCc1ccc(C2/C=C\CNC(c3ccccc3)C(=O)N2Cc2ccc(C)cc2)cc1 (centres undefined)	-26%	nt	nt	nt	nt	-6%
NC(=O)C1(NC(=O)c2ccc(I)cc2)CCCCC1	nt	1%	nt	nt	nt	nt
CC(=O)Nc1ccc(NC(=O)CSc2nnc(C)n2-c2ccccc2)cc1	21%	6%	7%	17%	10%	-6%
COc1ccc(NC(=O)CN2C(=O)CSc3ccc(S(=O)(=O)N(C)C)cc32)cc1Cl	nt	-12%	23µM*	?	nt	nt
COc1ccc(C(=O)NNC(=S)NC(=O)c2ccc(OC)cc2)cc1	-14%[1.91 µM]	?	16µM*	?	-25%	?
CCCCCCOc1ccc(/C(N)=N/O)cc1	-3%	75%	16µM*	21µM*	?	-1%
COc1ccccc1N1CCN(c2ncnc3c2cnn3C)CC1	nt	-6%	?	18µM*	nt	nt
Cc1cccc(N(C(=O)CNC(=O)c2ccco2)C(C(=O)NC2CCCCC2)c2cccnc2)c1 (centres undefined)	5%	6%	22%	-1%	4%	-13%
SMILES	RORg inh	12-LOX inh	TDP1 cell CPT	TDP1 cell noCPT	ELG1 DNA repair	VP16 counter
O=C(NC1CCCCC1)c1ccc2ccccc2c1	nt	14%	-20%	?	nt	nt
O=c1[nH]nc(-c2ccc(N3CCCCC3)c([N+](=O)[O-])c2)c2ccccc12	nt	-2%	nt	nt	nt	nt
Cc1ccc(S(=O)(=O)N2CCN(C(=O)CSc3ncn[nH]3)CC2)c(C)c1	nt	-30%	?	?	0%	nt
Nc1nc(Cl)cc(-c2ccccc2)n1	-4%	-29%	3%	-15%	17%	17%
COc1cccc(N2C(=O)NC(=NC3CCCCC3)C23CCCN([S+](=O)([O-])c2cccc(OC)c2)C3)c1 (centres undefined)	nt	6%[6.33 µM]	nt	nt	nt	nt
CCCCNC(=O)CC1Nc2ccccc2NC1=O (centres undefined)	-21%	?	6%	-5%	5%	-12%
Cc1ccc(N(Cc2ccccc2)C(=O)c2cccc(F)c2)cc1	-34%	nt	?	?	1%	-14%
C/C(N)=C(/C#N)C(=O)CSc1nc2ccccc2c(=O)n1CCCOC(C)C	?	-8%	?	23µM*	?	-10%
CC1CCN(C(=O)CCSc2nc(-c3ccc4c(c3)OCO4)cc(C(F)(F)F)n2)CC1	nt	-3%	nt	nt	nt	nt
COC(=O)c1ccc(-c2ccco2)n1Cc1nc(-c2ccc(OC)c(OC)c2)oc1C	-42%	?	23µM*	16µM*	?	4%
Cc1ccccc1/C=C1\C(=O)Nc2ccc(F)cc21	35%	0%	-24%	?	-4%	-8%
Cc1ccccc1NC(=O)C1CCN(c2cc(-c3ccccc3)nc3ncnn23)CC1	-25%	0%	15µM*	21µM*	15µM*	-13%
COc1ccc(CNC(=O)Cc2ccc(NC(=O)C3=C(C)OCCS3)cc2)cc1	?	-5%	2.3µM*	2.1µM*	?	?
COc1ccc(OCC(=O)N/N=C/c2cccc3cccnc23)cc1	nt	421%	?	?	nt	nt
O=C1CC(Nc2ccc(N3CCOCC3)cc2)C(=O)N1c1ccccc1F (centres undefined)	?	16µM*	1%	11%	1%	-7%
COc1ccc(CCN(C)C(=S)Nc2ccc(SC(F)F)cc2)cc1OC	20µM*	-12%	-15%	?	?	?
O=C(Nc1ccc(C(F)(F)F)cc1)C1(c2cccs2)CCOCC1	nt	?	?	23µM*	nt	nt
O=C1CCC(C(=O)OCC(=O)N2N=C3/C(=C/c4ccccc4)CCCC3C2c2ccccc2)N1 (centres undefined)	39%	0%	?	23µM*	-21%	-1%
CCOc1cccc2cc(-c3csc(Nc4cccc(C(F)(F)F)c4)n3)c(=O)oc12	nt	-18%	nt	nt	nt	nt
Cc1ccc(C(=O)N2CCN(c3cccc(Cl)c3)CC2)cc1-n1c(C)nc2cccnc21	nt	-16%	10µM*	9.2µM*	nt	nt
